FECH block – inhibitors of human ferrochelatase, primary screen, biochemical, purified FECH, Ni-mesoporphyrin absorbance; Ferrochelatase, mitochondrial (Homo sapiens), P22830; Ni-mesoporphyrin absorbance 550 nm; calls only at 10 µM (by protocol); actives 3.3% (n = 20,000);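 active = enzyme reaction rate more than 3 SD below the solvent-only control wells on the same plate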;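 note: lower slope than DMSO wells means FECH inhibition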
Target sequence (P22830 whole entry, looked up): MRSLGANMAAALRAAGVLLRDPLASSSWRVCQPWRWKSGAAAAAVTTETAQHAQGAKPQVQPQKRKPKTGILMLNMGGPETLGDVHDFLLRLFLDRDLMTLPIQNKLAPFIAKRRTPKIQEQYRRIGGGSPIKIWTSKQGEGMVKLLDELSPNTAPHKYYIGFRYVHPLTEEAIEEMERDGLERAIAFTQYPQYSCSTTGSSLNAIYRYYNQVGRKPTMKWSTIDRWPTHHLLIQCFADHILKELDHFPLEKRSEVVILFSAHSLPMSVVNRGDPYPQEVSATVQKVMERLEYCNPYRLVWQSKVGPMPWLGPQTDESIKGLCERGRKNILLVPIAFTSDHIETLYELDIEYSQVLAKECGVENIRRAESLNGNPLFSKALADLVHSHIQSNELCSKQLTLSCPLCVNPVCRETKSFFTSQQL
Numbers without * were called inactive; i = inactive; + = active, no number. The full list was thinned out, with hits kept by preference.

SMILES | FECH block
Cc1oc(-c2ccc(OC(C)C)cc2)nc1Cn1c(=O)c2cnc(-c3ccncc3)nc2n(C)c1=O | i
O=C(O)C1(Cc2ccccc2Cl)CCN(c2ncnc3nc[nH]c23)CC1 | i
CCC(=O)Nc1nc2n(n1)C(c1ccccc1)C=C(c1ccc(Cl)cc1)N2 (stereo not given) | i
COc1ccc(CNc2nc3nc(CNc4ccc(C)cc4C)cc(=O)n3[nH]2)cc1 | +
Cc1ccc(C2=CC(c3ccc(Cl)cc3)n3nc(NC(=O)c4ccccc4)nc3N2)cc1 (stereo not given) | +
O=c1cc(CN2CCN(CCO)CC2)nc2nc(NCc3ccc(Cl)cc3)[nH]n12 | i
CCCc1c(C)nc2ncnn2c1Sc1ccccc1NC(=O)c1cccc(OC)c1 | +
CC(C)(O)C#Cc1cccc(C(=O)N2CCc3nc[nH]c3C2)c1 | i
CC(C)(C)CNC(=O)c1[nH]cnc1C(=O)NCCc1c[nH]c2ccccc12 | i
COc1ccc(OCC(=O)Nc2cccc(OCc3cc(=O)n4ccc(C)cc4n3)c2)cc1 | i
COc1cc(OC)cc(C(=O)Nc2ccc(Nc3nc(C)cc(Nc4ccccc4)n3)cc2)c1 | i
COc1ccc(N2C(=O)CCS2(=O)=O)cc1S(=O)(=O)N1CCN(c2ccccc2F)CC1 | i
CCCNC(=O)Cn1c(=O)n(Cc2ccc(C(=O)NC(C)C)cc2)c(=O)c2cc(OC)c(OC)cc21 | i
CCN(CC)C(=O)C1CCCN(CC(=O)Nc2cnccn2)C1 (stereo not given) | i
O=C1NCCN(C(=O)c2ccc(-c3ccco3)cc2)C1Cc1ccccc1 (stereo not given) | i
COc1ccc(NC(=O)CN2CCN(Cc3ccc(F)cc3)S2(=O)=O)cc1OC | i
CCCN(CCC)CCNC(=O)c1cccn1-c1nnc(N2CCCCC2)s1 | i
CCc1cc(Sc2ccccc2NC(=O)c2ccc(Br)cc2)n2ncnc2n1 | i
CNC(=O)c1[nH]cnc1C(=O)NCc1ccccc1 | +
CC(=O)c1ccc(NC(=O)CN2CCCN(Cc3ccccc3)S2(=O)=O)cc1 | i
CCn1c(C2CCCN(S(=O)(=O)N3CCCC3)C2)n[nH]c1=O (stereo not given) | i
NS(=O)(=O)c1ccc(CCNC(=O)CCn2cnc3c([nH]c4ccc(F)cc43)c2=O)cc1 | i
Cc1ccc(C2(O)CCN(C(=O)COc3ncnc4ccccc34)CC2)nc1 | i
O=c1cc(CN2CCCCC2)nc2nc(NCc3ccccc3)[nH]n12 | i
CCCc1c(C)nc2ncnn2c1Sc1ccc(NS(=O)(=O)c2cc(OC)ccc2OC)cc1 | i
SMILES | FECH block
CNc1nc(N2CCC(Cc3nnc(SC)n3C)CC2)nc2c1CCC2 | +
Cc1ccc(N(Cc2nc3nc(C)cc(C)n3n2)S(C)(=O)=O)cc1 | i
CCc1c(C)nc2ncnn2c1Sc1ccc(NC(=O)NCc2ccccc2)cc1 | +
COc1ccc(-c2cc(C(=O)NCc3ccc(Cl)cc3)[nH]n2)cc1S(N)(=O)=O | i
O=C(CN1CCC(c2ccccc2C(=O)O)C1)NCc1ccccn1 (stereo not given) | i
CCc1nc(-c2cc(S(N)(=O)=O)ccc2OC)no1 | +
Cc1ccc(C2=CC(c3ccc(C)cc3)n3nc(NS(=O)(=O)c4ccccc4)nc3N2)cc1 (stereo not given) | +
O=C(NC1CCCCC1)c1nc[nH]c1C(=O)N1CCOCC1 | i
COc1ccc(Cl)cc1NCc1nc2nc3c(c(=O)n2[nH]1)CCC3 | i
Cc1nc2c(c(NCCC(=O)N3CCC(C)CC3)n1)CCNC2 | i
COc1ccccc1-n1nc(C(C)C)nc1CCc1cccnc1 | i
Cc1cccc(C(=O)Nc2nc3n(n2)C(c2ccccc2Cl)C=C(c2ccccc2)N3)c1 (stereo not given) | i
CCOc1ccccc1NC(=O)CN1CCN(Cc2ccc(F)cc2Cl)S1(=O)=O | +
CCc1ccccc1NCc1cc(=O)n2[nH]c(NCc3ccccc3)nc2n1 | i
O=C(NC1CCc2ccccc21)c1nc[nH]c1C(=O)NCc1ccccn1 (stereo not given) | +
Cc1ccc(NCc2cc(=O)n3[nH]c(NCc4ccccc4)nc3n2)c(C)c1 | i
CCOc1ccccc1NCc1cc(=O)n2[nH]c(NCc3ccc(F)cc3)nc2n1 | i
Cn1c(=O)n(Cc2ccc(F)cc2)c(=O)c2cnc(-c3cccs3)nc21 | i
Cc1ccc(NC(=O)N2CCN(c3cc(-c4ccccc4C)ncn3)CC2)c(C)c1 | i
CCc1cc(NCc2ccc3c(c2)OCO3)nc(N2CCOCC2)n1 | i
COc1ccc(Cl)cc1S(=O)(=O)N1CCN(Cc2nc3cccnc3n2-c2ccccc2)CC1 | i
COc1ccc(NC(=O)CC(=O)N2CCN(C)C3(CCN(C)CC3)C2)cc1 | +
COc1ccc(C(=O)Nc2nc3n(n2)C(c2c(F)cccc2Cl)C=C(c2ccccc2)N3)cc1 (stereo not given) | i
COc1ccc(-c2cc3n(n2)CCC(=O)N3Cc2ccc(C(=O)NCCCc3ccccc3)cc2)cc1 | i
CC(C)(C)CC(=O)NC1CC(=O)N(c2ccc(F)cc2)C1 (stereo not given) | i
SMILES | FECH block
Cc1ccc(C(=O)CN(c2nc3nc(C)c(Cl)c(C)n3n2)S(=O)(=O)c2ccccc2)cc1 | i
COc1ccc(Cn2c(CNS(=O)(=O)c3ccccc3)nc3cccnc32)cc1 | +
Cc1nc(OCC(=O)NC2CCS(=O)(=O)C2)c2c(C)c(C)oc2n1 (stereo not given) | i
COc1cccc(Nc2c(-c3ccc4c(c3)CCCC4)c(=O)c2=O)c1 | i
Cc1ccc(NS(=O)(=O)c2cc(N3C(=O)CCS3(=O)=O)ccc2C)cc1C | i
O=C(Cn1nc(N2CCN(c3ccc(F)cc3)CC2)ccc1=O)NCc1cccs1 | i
Cc1ccc(C(=O)Nc2ccc(Nc3nc(C)cc(N(C)C)n3)cc2)cc1 | i
Cc1cc(NCc2ccccc2C)n2nc(-c3cccnc3)nc2n1 | i
c1ccc(-c2ncn(CCc3cnc[nH]3)c2-c2ncc[nH]2)cc1 | i
CCCC(=O)Nc1ccc(Sc2c(CCC)c(C)nc3ncnn23)cc1 | +
COc1cccc(NS(=O)(=O)c2cc(-c3ccc(=O)[nH]n3)ccc2Cl)c1 | i
Cc1ccc(CNc2ncnc3oc4c(c23)CCCC4)o1 | i
O=c1cc(CNc2cccc(C(F)(F)F)c2)nc2nc(NCc3ccccc3)[nH]n12 | i
Cc1ccn2c(=O)cc(COc3cccc(NC(=O)c4cccc(Br)c4)c3)nc2c1 | i
COc1cccc(C(=O)N2CCc3c(c(C(=O)NCc4ccccc4)nn3C)C2)c1 | i
Cc1cc(N2CCCN(C(=O)CSc3ncccn3)CC2)ccn1 | i
Cc1ccccc1NS(=O)(=O)c1ccc2c(c1)CCN2C(=O)CCC(=O)N1CCOCC1 | i
CN(Cc1ccc(Cl)cc1)c1nccc(-c2cc(C(=O)O)ccn2)n1 | i
CCOC(=O)c1cc2ccsc2n1CC(=O)N(CC)c1cccc(C)c1 | i
Cc1ccc(OCC(=O)Nc2ccccc2Sc2c(C)c(C)nc3ncnn23)cc1 | i
Cc1ccc(C2=CC(c3ccc(C)cc3)n3nc(NS(=O)(=O)c4ccc(C)cc4)nc3N2)cc1 (stereo not given) | +
